CSC inhib = cancer stem cell inhibition; 300,000 compounds, 1.1% hits; cancer stem cell-like cells viability, luminescence; inhibition, % at 7.5 µM; in the data active means inhibition above about 75%; tested in HMLE shEcad cells
MPTP block = inhibitors of mitochondrial permeability transition pore; isolated mouse mitochondria, Ca2+ swelling absorbance, 30 min; inhibition, % at 10 µM; 360,000 compounds, 1.4% hits; AID 602449;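 active means inhibition of 50% or more, scaled per plate between neutral and stimulator controls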;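 further: 0% = DMSO wells given calcium and 100% = 1 mM EGTA wells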
Mdm2-MdmX inh = inhibitors of human Mdm2/MdmX interaction | SaOS-2 split-luciferase Mdm2/MdmX complementation, luminescence | inhibition, % at 8 µM | 330,000 compounds, 3% hits;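 active means inhibition of at least 50% at 8 µM in the primary screen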
Target sequence (O15151 whole entry, looked up): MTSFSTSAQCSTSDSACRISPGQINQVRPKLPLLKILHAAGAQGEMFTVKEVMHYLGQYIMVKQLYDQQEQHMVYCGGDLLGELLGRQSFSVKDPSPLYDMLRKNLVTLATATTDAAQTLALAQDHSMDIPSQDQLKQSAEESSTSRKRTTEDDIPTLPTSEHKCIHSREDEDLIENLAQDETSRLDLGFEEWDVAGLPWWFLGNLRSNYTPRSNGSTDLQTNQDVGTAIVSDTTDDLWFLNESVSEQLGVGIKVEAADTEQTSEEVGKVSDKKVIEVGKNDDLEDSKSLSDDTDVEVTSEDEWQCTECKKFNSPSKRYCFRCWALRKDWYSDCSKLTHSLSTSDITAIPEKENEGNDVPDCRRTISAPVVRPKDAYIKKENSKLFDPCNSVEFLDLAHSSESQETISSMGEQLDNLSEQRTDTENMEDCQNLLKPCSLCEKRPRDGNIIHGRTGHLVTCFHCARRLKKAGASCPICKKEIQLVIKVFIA
Target sequence (Q00987 whole entry, looked up): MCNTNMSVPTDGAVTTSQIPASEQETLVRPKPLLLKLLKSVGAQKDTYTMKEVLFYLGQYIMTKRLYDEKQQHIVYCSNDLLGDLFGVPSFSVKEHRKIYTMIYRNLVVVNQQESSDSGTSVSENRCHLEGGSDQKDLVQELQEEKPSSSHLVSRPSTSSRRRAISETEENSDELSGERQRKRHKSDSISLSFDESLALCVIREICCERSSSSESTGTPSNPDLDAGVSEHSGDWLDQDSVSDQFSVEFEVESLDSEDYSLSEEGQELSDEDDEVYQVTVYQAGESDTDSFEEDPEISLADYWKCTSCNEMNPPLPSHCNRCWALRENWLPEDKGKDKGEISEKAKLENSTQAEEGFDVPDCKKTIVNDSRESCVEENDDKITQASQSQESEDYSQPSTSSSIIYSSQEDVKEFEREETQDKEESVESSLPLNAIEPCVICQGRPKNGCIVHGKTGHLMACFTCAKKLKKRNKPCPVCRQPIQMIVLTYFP
Beta cell apopt = beta cell apoptosis inhibition; 300,000 compounds, 0.8% hits; INS-1E cytokine-induced death, ATP luminescence, 48 h; percent of positive-control rescue, neutral wells zero; AID 435005; protection from apoptosis, % (no concentration beside the values);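 active means Every replicate reaches about 75%, or at least half do and their mean reaches it too, limit read from the data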;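 further: 0% = cytokine-treated negative control wells and 100% = positive control rescue; higher means more ATP so stronger rescue from cytokine killing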
NR3A LBD binder = NR3A (human) ligand-binding domain modulation | NR3A LBD differential scanning fluorimetry, Tm shift; 0% = protein alone, 100% = glycine-bound protein | Tm shift relative to glycine control, % at 25 µM | 340,000 compounds, 2.5% hits | AID 1259313;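 active means melting temperature shift of at least 10% of the positive control shift, at one fixed dose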
Gli-Sufu block = blocks Gli-Sufu signaling in a luciferase reporter; Sufu-KO-LIGHT fibroblasts, Gli luciferase reporter luminescence; inhibition, % at 5 µM; 340,000 compounds, 0.74% hits; AID 588413;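 active means inhibition above about 55%, limit read from the data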;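 further: 0% = DMSO-treated cells and 100% = wells with medium but no cells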
Mdm2 MdmX conf = confirmation of human Mdm2/MdmX interaction inhibitors; shares compounds with Mdm2-MdmX inh; AID 489028; 10,000 compounds, 55% hits; Mdm2-MdmX binding, luminescent assay; inhibition, % at 8 µM; in the data active means inhibition above about 40%
FLuc counter = counter-screen for Mdm2/MdmX inhibitors: full-length luciferase. shares compounds with Mdm2-MdmX inh. SaOS-2 full-length luciferase counterscreen, luminescence. inhibition, % at 8 µM. 6,200 compounds, 77% hits;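 active means mean inhibition at 8 µM reaching about 37%, which flags the compound as non-specific, limit read from the data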;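 further: p53-null SaOS-2 cells with luciferase driven by a doxycycline-inducible promoter; compound on cells about two nights before reading with doxycycline added after day one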
* hit, by the source's call. In the library only some 6.6% were active in any assay of this set; here they are far more common.

Screening CCOc1cc2[nH]c(=S)n(CCc3ccc(OC)c(OC)c3)c(=O)c2cc1OCC returned CSC inhib 17, MPTP block 2, Mdm2-MdmX inh 83*, Beta cell apopt 56, NR3A LBD binder 4, Gli-Sufu block 7 and Mdm2 MdmX conf -8.
`CCN(CC)CCn1c2ccccc2c2cnc(N)c(C#N)c21` gave CSC inhib -1, MPTP block -1, Mdm2-MdmX inh 63*, Beta cell apopt 93*, NR3A LBD binder -1, Gli-Sufu block -75 and Mdm2 MdmX conf 27.
O=C(OCC(=O)N1CCCc2ccccc21)c1ccc(F)c(S(=O)(=O)N2CCOCC2)c1 was read as CSC inhib 4, MPTP block -1, Mdm2-MdmX inh 7, Beta cell apopt 1, NR3A LBD binder 1 and Gli-Sufu block -13.
Screening CCOc1ccc(-n2c(C)cc(C(=O)CCl)c2C)cc1 returned CSC inhib 17, MPTP block 0, Mdm2-MdmX inh 94*, Beta cell apopt 36, NR3A LBD binder 1, Gli-Sufu block 5, Mdm2 MdmX conf 55* and FLuc counter 88*.
CCC(=O)NC(c1ccc(Cl)cc1Cl)c1ccc2cccnc2c1O (centres undefined) was read as CSC inhib 104*, MPTP block 3, Mdm2-MdmX inh 78*, Beta cell apopt 104*, NR3A LBD binder -5, Gli-Sufu block 89*, Mdm2 MdmX conf 87* and FLuc counter 20.
CC(=O)N1CSCC1C(=O)NNS(=O)(=O)c1ccccc1 (centres undefined) was read as CSC inhib -12, MPTP block 2, Mdm2-MdmX inh -5, NR3A LBD binder 2 and Gli-Sufu block 21.
For Oc1cc(-c2ccncc2)cc2cccnc12 the results were MPTP block -3, Mdm2-MdmX inh 91*, Beta cell apopt 46, NR3A LBD binder -1, Gli-Sufu block 50, Mdm2 MdmX conf 66* and FLuc counter 52*.
For CCc1ccc2oc(C(=O)N3CCN(c4ccccc4OC)CC3)cc(=O)c2c1 the results were CSC inhib 70, MPTP block 0, Mdm2-MdmX inh 60*, Beta cell apopt 2, NR3A LBD binder -2, Gli-Sufu block 1, Mdm2 MdmX conf 50* and FLuc counter 40*.
`COCCn1c(SCC(=O)Nc2ccc(OC)cc2)nc2c(oc3ccccc32)c1=O` gave CSC inhib -5, Mdm2-MdmX inh 99*, Beta cell apopt 0 and Mdm2 MdmX conf 15.
For O=C(Cc1ccccc1)NS(=O)(=O)c1ccc(N=NN2CCOCC2)cc1 the results were CSC inhib 1, MPTP block 1, Mdm2-MdmX inh 87*, Beta cell apopt -4, NR3A LBD binder 1, Gli-Sufu block -6 and Mdm2 MdmX conf -14.
For CCc1ccc(NC(=O)c2cccc(NC3=NC4CS(=O)(=O)CC4S3)c2)cc1 (centres undefined) the results were MPTP block -2, Mdm2-MdmX inh 11, Beta cell apopt -2, NR3A LBD binder -7 and Gli-Sufu block -4.
Cc1cccc(OCC(=O)NCCNC(=O)c2ccco2)c1 was read as CSC inhib 4, MPTP block -4, Mdm2-MdmX inh -15, NR3A LBD binder 0 and Gli-Sufu block -12.
For COc1ccc(OC)c(Nc2nc(-c3c(C)nc4ncccn34)cs2)c1 the results were CSC inhib -2, MPTP block 0, Mdm2-MdmX inh 76*, Beta cell apopt 3, NR3A LBD binder -1, Gli-Sufu block 38, Mdm2 MdmX conf 34 and FLuc counter 85*.
CCCCSc1nc(SCC(=O)NCc2ccco2)c2c3c(sc2n1)COC(C)(CC)C3 (centres undefined) was read as CSC inhib 15, MPTP block 10, Mdm2-MdmX inh 7, Beta cell apopt 8, NR3A LBD binder 1 and Gli-Sufu block 12.
Screening COc1cc(/C=C/C(=O)c2ccc(Cl)s2)cc(OC)c1O returned CSC inhib -13, MPTP block 3, Mdm2-MdmX inh 65*, Beta cell apopt -22, NR3A LBD binder -3, Gli-Sufu block 12, Mdm2 MdmX conf 51* and FLuc counter 45*.
For CCOC(=O)c1[nH]c(C(=O)O)c(OC(=O)CC)c1C the results were CSC inhib -5, MPTP block 0, Mdm2-MdmX inh -10, Beta cell apopt 2, NR3A LBD binder -1 and Gli-Sufu block 19.
`O=C(N/N=C/c1ccccn1)c1cc(-c2ccccc2)nc2ccccc12` gave CSC inhib 36, MPTP block -3, Mdm2-MdmX inh 71*, Beta cell apopt 23, NR3A LBD binder 1, Gli-Sufu block 48 and Mdm2 MdmX conf 3.
For O=C(O)C(CCc1ccccc1)N1C(=O)c2ccccc2C1=O (centres undefined) the results were MPTP block -1, NR3A LBD binder 1 and Gli-Sufu block 3.
For O=C(O)c1ccc(N2C(=O)/C(=C/C=C/c3ccccc3)SC2=S)cc1 the results were CSC inhib -1, MPTP block 1, Mdm2-MdmX inh 19, Beta cell apopt -1, NR3A LBD binder 4 and Gli-Sufu block -3.
For Cc1c(CCOC(=O)CC23CC4CC(CC(C4)C2)C3)sc[n+]1CC(=O)c1ccc(Br)cc1 the results were CSC inhib 118*, MPTP block 1, Mdm2-MdmX inh 51*, Beta cell apopt 38, NR3A LBD binder -6, Gli-Sufu block 3 and Mdm2 MdmX conf -2.
Screening O=C1CC(c2cccc(Br)c2)c2cc3c(cc2N1)CCC3 (centres undefined) returned MPTP block 0, Mdm2-MdmX inh 67*, NR3A LBD binder -15, Gli-Sufu block 10, Mdm2 MdmX conf 42* and FLuc counter 68*.
COc1cc(C(C)=O)ccc1OCC(=O)Nc1ccc(Cl)c(S(=O)(=O)N2CCOCC2)c1 was read as MPTP block -1, Mdm2-MdmX inh 17, Beta cell apopt 2, NR3A LBD binder 3 and Gli-Sufu block 7.
